# High-throughput results as filed in PubChem.
# Mcl1 Bid PPI = Mcl-1/Bid binding inhibitors, primary screen, biochemical, TR-FRET, 1536-well. AID 1021, 2008. Induced myeloid leukemia cell differentiation protein Mcl-1 (Homo sapiens), Q07820. inhibition, % at 21.7 µM. TR-FRET Mcl-1/Bid-Dy647 peptide binding. hit rate 0.97% among 220,000;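 active means compounds that cut the binding signal by more than half at the single screening dose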;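 further: His-tagged Mcl-1 with europium anti-His antibody binding Bid BH3 peptide; 0% = Mcl-1 plus peptide wells and 100% = peptide-only wells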
# Mcl1 Noxa PPI = Mcl-1/Noxa binding inhibitors, primary screen, biochemical, TR-FRET, 1536-well; Induced myeloid leukemia cell differentiation protein Mcl-1 (Homo sapiens), Q07820; TR-FRET Mcl-1/Noxa peptide binding, 2 h; inhibition, % at 21.7 µM; hit rate 1.5% among 220,000; AID 1022, 2008;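 active means compounds that cut the protein-peptide binding signal by more than 50% relative to plate controls in a single-dose test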;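 further: His-tagged Mcl-1 with rhodamine Noxa BH3 peptide and terbium anti-His antibody; 0% = Mcl-1 plus Noxa peptide wells and 100% = peptide-only wells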
# MCL1-BIM inh = inhibitors of MCL1 binding to BIM-BH3, primary screen, biochemical, fluorescence polarization; hit rate 0.68% among 320,000; Induced myeloid leukemia cell differentiation protein Mcl-1 (Homo sapiens), Q07820; GST-MCL1 / FITC-Bim-BH3 fluorescence polarization; inhibition, % at 10.9 µM;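 active means inhibition above the mean inhibition of all tested compounds plus 3 SD, set per campaign, cut at about 40% in these data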;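 further: 0% = DMSO wells and 100% = unlabeled Bim-BH3 peptide control; higher means more loss of mP so more displacement of Bim peptide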
# 14-3-3 Bad PPI = inhibitors of 14-3-3 zeta/Bad binding, primary screen, biochemical, TR-FRET, bovine 14-3-3 zeta | 14-3-3 protein zeta/delta (Bos taurus), P63103 | TR-FRET 14-3-3zeta/Dy647-pBad peptide displacement, 1 h | inhibition, % at 21.7 µM | hit rate 0.71% among 220,000 | AID 781, 2007;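 active means inhibition above about 70%, limit read from the data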;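 further: 0% = full 14-3-3 plus peptide FRET controls and 100% = background without 14-3-3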
# Target sequence (P63103 whole entry, looked up): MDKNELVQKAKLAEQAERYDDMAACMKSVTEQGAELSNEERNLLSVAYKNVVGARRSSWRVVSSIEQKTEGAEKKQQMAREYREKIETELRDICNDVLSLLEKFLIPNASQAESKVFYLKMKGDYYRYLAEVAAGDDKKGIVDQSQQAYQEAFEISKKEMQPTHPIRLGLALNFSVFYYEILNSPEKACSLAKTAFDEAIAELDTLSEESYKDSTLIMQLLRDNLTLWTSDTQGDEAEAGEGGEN
# Mcl-1 Bim block = inhibitors of Bim peptide binding to Mcl-1, primary screen, biochemical, bead-based flow cytometry, multiplex | Bim peptide-Mcl-1 binding | AID 1009, 2008 | Induced myeloid leukemia cell differentiation protein Mcl-1 (Homo sapiens), Q07820 | inhibition, % at 10 µM | hit rate 0.1% among 190,000; in the data active means inhibition above about 40%;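 further: 0% = no compound tracer wells and 100% = peptide blocker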
# * = called active by the depositor; nt = not tested or not shown; [ ] = remark or other dose. Hits are enriched below; roughly 2.5% of the tested compounds scored in any of these assays.
SMILES,Mcl1 Bid PPI,Mcl1 Noxa PPI,MCL1-BIM inh,14-3-3 Bad PPI,Mcl-1 Bim block
NC1=NC(=O)/C(=C/c2cn(CCC(=O)O)nc2-c2ccc(F)cc2)S1,10.5,54.6*,8.1,-4.2,-14.0
N#Cc1nc(COc2ccc(Br)cc2)oc1N1CCN(Cc2ccccc2)CC1,-26.0,7.7,nt,7.4,-6.0
COc1ccc(C(=O)N2CCN(Cc3ccccc3C)CC2)cc1OC,75.1*,12.3,0.6,53.1,0.0
O=C(O)c1cccc([N+](=O)[O-])c1C(=O)Nc1cccc2ccccc12,nt,nt,15.9,nt,nt
COc1ccccc1N1CCN(CC(O)COc2c(OC)cccc2OC)CC1 (stereo not given),18.0,9.6,3.4,27.8,-3.0
O=Cc1ccccc1-n1cccn1,2.4,10.7,0.5,-7.2,4.0
CC(C)(C)SCCNS(=O)(=O)c1ccccc1,-24.2,18.3,-2.2,-5.5,-5.0
CN(C)c1ccc(N=Cc2ccco2)cc1,-77.0,47.4,23.1,-6.1,9.0
Cc1cc(C)cc(C(=O)NC2CC(C)(C)NC(C)(C)C2)c1,nt,nt,6.8,nt,nt
CC1CC(C)(C)CC2(C1)NC(=O)N(CC(=O)N(C)Cc1nc3ccccc3c(=O)[nH]1)C2=O (stereo not given),nt,nt,1.6,nt,nt
Cc1cc(C2=NNC(=Nc3ccc(S(=O)(=O)N4CCOCC4)cc3)SC2)c(C)n1C,-41.6,72.0*,0.8,16.3,nt
O=C(/C=C/c1ccc(Br)o1)NCc1ccccc1,16.3,72.3*,10.6,32.2,-1.0
COc1ccc(NC(=S)NN2C(C)CCCC2C)cc1 (stereo not given),41.9,52.4*,39.2,-7.8,-9.0
S=C(NC1CCCCC1)N1CCn2cccc2C1c1ccncc1 (stereo not given),-46.7,9.6,8.1,-7.4,-4.0
COc1cccc(OC)c1C(=O)N1CCN(Cc2ccncc2)CC1,71.1*,2.3,-1.6,46.0,-6.0
O=C1C(=Cc2ccco2)C(=O)c2ccccc21,-50.2,35.5,18.4,-25.0,0.0
CCOc1ccc(CC(=O)NCCc2cnc[nH]2)cc1,nt,nt,-10.8,nt,nt
Cc1nc(NC(C)c2ccccc2)sc1C(=O)Nc1ccccc1 (stereo not given),0.1,15.4,-0.1,-6.2,1.0
CCCCn1c(SC(C)C(=O)c2ccc(OC)cc2)nc2cc(S(N)(=O)=O)ccc21 (stereo not given),-8.4,10.0,-0.7,-2.5,1.0
Cc1cc(C)nc(NS(=O)(=O)c2ccc(Br)cc2)n1,23.4,8.6,8.5,84.5*,-2.0
CC(=O)N1N=C(C)CC1c1ccc(O)cc1 (stereo not given),-10.2,14.1,11.0,-14.6,-5.0
COc1ccc2nc(NC(=O)/C=C/c3ccc4c(c3)OCO4)sc2c1,51.4*,0.0,17.0,48.5,1.0
Cc1ccc(NC(=O)CCC(=O)N/N=C/c2cccs2)cc1,-23.2,3.9,2.6,86.1*,0.0
CC(C)CCC(CCN1CCCC1)c1ccc2c(c1)OCO2 (stereo not given),5.8,75.1*,1.4,49.4,nt
O=C(CSc1ccc2nnc(-c3ccc(F)cc3)n2n1)NCc1ccco1,-17.4,62.4*,11.2,1.7,-7.0
SMILES,Mcl1 Bid PPI,Mcl1 Noxa PPI,MCL1-BIM inh,14-3-3 Bad PPI,Mcl-1 Bim block
O=C(c1cc(-c2ccco2)on1)N1CCc2ccccc2C1,15.0,69.2*,2.1,-0.5,-3.0
COc1ccc(-c2nn(CCC(=O)O)cc2/C=C2\SC(N)=NC2=O)cc1,-34.7,67.0*,8.8,-14.1,-2.0
Cn1c2ccccc2c2cc(C(=O)NNC(=O)CCl)sc21,-38.1,59.7*,0.6,-6.2,0.0
CC(=O)n1cc(Nc2ccccc2C(=O)O)c2ccccc21,-28.0,11.5,5.1,29.3,-2.0
Cc1ccnc(NC(c2cccnc2)c2ccc3cccnc3c2O)c1 (stereo not given),-13.8,41.2,0.9,-3.9,0.0
CN(C)C(CNC(=O)c1ccc2c(c1)S(=O)(=O)c1ccccc1C2=O)c1ccco1 (stereo not given),-1.7,8.9,4.3,-3.6,-1.0
Cc1ccc(N2C(=O)c3cccc4c([N+](=O)[O-])ccc(c34)C2=O)c2cccnc12,4.4,32.2,18.7,-1.4,nt
CC(C)c1c(Cl)c(O)c(-c2ccccc2)c(=O)n1-c1ccc(F)cc1,57.1*,31.3,-1.3,88.0*,-1.0
